According to PubChem BioAssay (EPA / NIEHS):
The source holds several records for some structures; these can differ, active in one and inactive in another. Calls of active or inactive are those of the source. The calls were made as follows: active = hit-call score of the fitted dose curve at least 0.9, where 1 is the maximum; inactive = score below 0.9.

Tests used:
[1] = ATG_E_Box_CIS: Attagene CIS-FACTORIAL HepG2 Assay for human Enhancer Box (E-box) (AID 2282936); settings: HepG2 E-box cis-reporter transcription, actives raise or lower the signal
Outline: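 Transiently transfected HepG2, endogenous TF-driven reporters, 24 h dosing. Readout: RT-PCR plus capillary electrophoresis of fluorescent reporter fragments. Gain or loss of signal fitted bidirectionally against DMSO baseline.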

[2] = ATG_M_61_CIS: Attagene CIS-FACTORIAL HepG2 Assay for M61 Transcription Factor (Internal Marker) (AID 2282937); settings: HepG2 Attagene CIS-FACTORIAL M61 internal marker reporter; actives raise or lower the signal
Outline: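 HepG2 cells transiently transfected with cis-element-driven multiple reporter transcription units, dosed for 24 h. Reporter mRNA measured by RT-PCR, 6-FAM primer-extension labelling, HpaI digestion and capillary electrophoresis; bidirectional fit versus DMSO baseline.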

[3] = ATG_EGR_CIS: Attagene CIS-FACTORIAL HepG2 Assay for human Early Growth Response 1 (EGR1) (AID 2282938); settings: HepG2 Attagene CIS-FACTORIAL EGR reporter mRNA; actives raise or lower the signal
Outline: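 HepG2 cells transiently transfected with cis-promoter-driven multiplexed reporter transcription units; reporter mRNA measured 24 h after compound dosing by RT-PCR, 6-FAM primer extension, HpaI digestion and capillary electrophoresis. Bidirectional fit versus DMSO baseline.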

[4] = ATG_M_19_CIS: Attagene CIS-FACTORIAL HepG2 Assay for M19 Transcription Factor (Internal Marker) (AID 2282939); settings: HepG2 Attagene CIS-FACTORIAL M19 internal marker reporter; actives raise or lower the signal
Outline: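 Transfect HepG2 with MRTU reporter library → dose chemical, 24 h → isolate total RNA, reverse-transcribe with oligo(dT) → PCR, 6-FAM label, HpaI cut (2 h, 37 C) → capillary electrophoresis. Bidirectional fit vs DMSO.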

[5] = ATG_ERE_CIS: Attagene CIS-FACTORIAL HepG2 Assay for Estrogen Response Element (ERE) (AID 2282940); settings: HepG2 ERE cis-reporter, Attagene RNA transcript; actives raise or lower the signal
Outline: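 Transient MRTU transfection of human HepG2; cis-element promoters; 24 h dosing; total RNA → RT (oligo dT) → PCR → 6-FAM primer extension → HpaI digest → CE fluorescence. Bidirectional fit, DMSO baseline.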

[6] = ATG_Ets_CIS: Attagene CIS-FACTORIAL HepG2 Assay for human Erythroblast Transformation Specific (ETS) (AID 2282941); settings: HepG2 ETS cis-reporter transcription, actives raise or lower the signal
Outline: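 Multiplexed reporter transcript profiling: HepG2, 24 h treatment, total RNA to cDNA, PCR, 6-FAM labelling, HpaI cut, capillary electrophoresis. Gain- or loss-of-signal fitted against DMSO.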

[7] = molecular target: Hepatocyte nuclear factor 3-beta (Homo sapiens) (UniProt Q9Y261); assay: ATG_FoxA2_CIS: Attagene CIS-FACTORIAL HepG2 Assay for human Forkhead box A2 (FOXA2) (AID 2282942); settings: HepG2 cis-reporter transcription factor activity, 24 h; actives raise or lower the signal
Outline: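 HepG2 cells transiently transfected with multiple cis-regulated reporter transcription units, dosed for 24 h. Reporter mRNA measured by RT-PCR, 6-FAM labelling, HpaI digestion and capillary electrophoresis; bidirectional fitting against DMSO baseline.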

[8] = ATG_FoxO_CIS: Attagene CIS-FACTORIAL HepG2 Assay for human Forkhead box O (FoxO) (AID 2282943); settings: HepG2 Attagene cis-reporter, FoxO element, mRNA; actives raise or lower the signal
Outline: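 Transfected HepG2 reporter cells exposed to test chemical for 24 h; reporter RNA measured by reverse transcription, PCR and fluorescent capillary electrophoresis; curves fitted for increases and decreases against DMSO.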

[9] = ATG_GATA_CIS: Attagene CIS-FACTORIAL HepG2 Assay for human GATA Binding Protein (AID 2282944); settings: HepG2 GATA cis-element reporter, Attagene multiplex mRNA; actives raise or lower the signal
Outline: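 Transient MRTU transfection, HepG2, 24 h compound exposure. Total RNA → oligo(dT) RT → PCR → 6-FAM primer extension → HpaI cut → CE. Bidirectional fit vs DMSO.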

[10] = ATG_GLI_CIS: Attagene CIS-FACTORIAL HepG2 Assay for human Zinc Finger Protein GLI1 (AID 2282945); settings: HepG2, Attagene cis-factorial reporter mRNA, GLI element; actives raise or lower the signal
Outline: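 Transiently transfected HepG2 cells report endogenous transcription factor activity via cis-element-driven reporter units. After 24 h compound exposure, reporter mRNA was measured by RT-PCR with capillary electrophoresis; bidirectional fitting against DMSO baseline.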

Hepatocyte nuclear factor 3-beta (Homo sapiens), sequence (Q9Y261 whole entry, looked up): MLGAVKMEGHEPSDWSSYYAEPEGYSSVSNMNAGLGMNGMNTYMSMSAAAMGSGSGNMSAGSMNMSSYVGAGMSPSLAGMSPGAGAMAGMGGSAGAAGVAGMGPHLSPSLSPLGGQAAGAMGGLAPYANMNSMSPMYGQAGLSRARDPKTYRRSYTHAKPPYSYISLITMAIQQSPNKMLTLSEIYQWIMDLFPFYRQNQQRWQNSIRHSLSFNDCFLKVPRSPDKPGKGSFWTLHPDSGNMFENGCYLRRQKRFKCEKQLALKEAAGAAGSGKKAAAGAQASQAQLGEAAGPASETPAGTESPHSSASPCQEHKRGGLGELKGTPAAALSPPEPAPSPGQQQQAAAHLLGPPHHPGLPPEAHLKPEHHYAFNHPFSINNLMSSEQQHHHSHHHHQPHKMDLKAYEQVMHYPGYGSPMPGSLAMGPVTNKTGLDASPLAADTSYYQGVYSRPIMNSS

c1ccc(OP(Oc2ccccc2)Oc2ccccc2)cc1
outcome [1]: inactive | outcome [2]: inactive | outcome [3]: inactive | outcome [4]: inactive | AC50 [5]: 72.9 µM (active) | outcome [6]: inactive | outcome [7]: inactive | outcome [8]: inactive | outcome [9]: inactive | outcome [10]: inactive

Cc1cccc(N)c1
outcome [1]: inactive | outcome [2]: inactive | outcome [3]: inactive | outcome [4]: inactive | outcome [5]: inactive | outcome [6]: inactive | outcome [7]: inactive | outcome [8]: inactive | outcome [9]: inactive | outcome [10]: inactive

Clc1ccc(Oc2ccccc2)cc1
outcome [1]: inactive | outcome [2]: inactive | outcome [3]: inactive | outcome [4]: inactive | AC50 [5]: 88.4 µM (active) | outcome [6]: inactive | outcome [7]: inactive | outcome [8]: inactive | outcome [9]: inactive | outcome [10]: inactive

CCCCCCCc1ccc(O)cc1
outcome [1]: inactive | outcome [2]: inactive | outcome [3]: inactive | outcome [4]: inactive | AC50 [5]: 3.89 µM (active) [middle of 4 runs] | outcome [6]: inactive | outcome [7]: inactive | outcome [8]: inactive | outcome [9]: inactive | outcome [10]: inactive

Cc1ccc(O)cc1C
outcome [1]: inactive | outcome [2]: inactive | outcome [3]: inactive | outcome [4]: inactive | AC50 [5]: 160 µM (active) | outcome [6]: inactive | outcome [7]: inactive | outcome [8]: inactive | outcome [9]: inactive | outcome [10]: inactive

Cc1ccc(N)cc1N
outcome [1]: inactive | outcome [2]: inactive | outcome [3]: inactive | outcome [4]: inactive | outcome [5]: inactive | outcome [6]: inactive | outcome [7]: inactive | outcome [8]: inactive | outcome [9]: inactive | outcome [10]: inactive

COC(N)=O
outcome [1]: inactive | outcome [2]: inactive | outcome [3]: inactive | outcome [4]: inactive | outcome [5]: inactive | outcome [6]: inactive | outcome [7]: inactive | outcome [8]: inactive | outcome [9]: inactive | outcome [10]: inactive

O=C(CBr)OCc1ccccc1
outcome [1]: inactive | outcome [2]: inactive | outcome [3]: inactive | outcome [4]: inactive | AC50 [5]: 100 µM (active) | outcome [6]: inactive | outcome [7]: inactive | outcome [8]: inactive | outcome [9]: inactive | outcome [10]: inactive

C=CC(=O)OCC(CC)(COC(=O)C=C)COC(=O)C=C
AC50 [1]: 22 µM (active) | outcome [2]: inactive | AC50 [3]: 26.6 µM (active) | outcome [4]: inactive | outcome [5]: inactive | outcome [6]: inactive | outcome [7]: inactive | outcome [8]: inactive | outcome [9]: inactive | outcome [10]: inactive

OCC(F)(F)OC(F)(F)C(F)(F)OC(F)(F)C(F)(F)OC(F)(F)F
outcome [1]: inactive | outcome [2]: inactive | outcome [3]: inactive | outcome [4]: inactive | AC50 [5]: 5.62 µM (active) | outcome [5]: inactive | outcome [6]: inactive | outcome [7]: inactive | outcome [8]: inactive | outcome [9]: inactive | outcome [10]: inactive

COP(=O)(CCC(=O)NCO)OC
outcome [1]: inactive | outcome [2]: inactive | outcome [3]: inactive | outcome [4]: inactive | outcome [5]: inactive | outcome [6]: inactive | outcome [7]: inactive | outcome [8]: inactive | outcome [9]: inactive | outcome [10]: inactive

CCCCOCC1CO1 (stereo unspecified)
outcome [1]: inactive | outcome [2]: inactive | outcome [3]: inactive | outcome [4]: inactive | outcome [5]: inactive | outcome [6]: inactive | outcome [7]: inactive | outcome [8]: inactive | outcome [9]: inactive | outcome [10]: inactive

O=C(O)C(F)(F)C(F)(F)C(=O)O
outcome [1]: inactive | outcome [2]: inactive | outcome [3]: inactive | outcome [4]: inactive | outcome [5]: inactive | outcome [6]: inactive | outcome [7]: inactive | outcome [8]: inactive | outcome [9]: inactive | outcome [10]: inactive

CCN(CC)c1ccccc1
outcome [1]: inactive | outcome [2]: inactive | outcome [3]: inactive | outcome [4]: inactive | outcome [5]: inactive | outcome [6]: inactive | outcome [7]: inactive | outcome [8]: inactive | outcome [9]: inactive | outcome [10]: inactive

c1cc2c3c(cccc3c1)CC2
outcome [1]: inactive | outcome [2]: inactive | outcome [3]: inactive | outcome [4]: inactive | outcome [5]: inactive | outcome [6]: inactive | outcome [7]: inactive | outcome [8]: inactive | outcome [9]: inactive | outcome [10]: inactive

C=CC(=O)OCC(F)(F)C(F)F
outcome [1]: inactive | outcome [2]: inactive | outcome [3]: inactive | outcome [4]: inactive | outcome [5]: inactive | outcome [6]: inactive | outcome [7]: inactive | outcome [8]: inactive | outcome [9]: inactive | outcome [10]: inactive

O=C(O)C(Cl)Cl
outcome [1]: inactive | outcome [2]: inactive | outcome [3]: inactive | outcome [4]: inactive | outcome [5]: inactive | outcome [6]: inactive | outcome [7]: inactive | outcome [8]: inactive | outcome [9]: inactive | outcome [10]: inactive

CC(C)CBr
outcome [1]: inactive | outcome [2]: inactive | outcome [3]: inactive | outcome [4]: inactive | outcome [5]: inactive | outcome [6]: inactive | outcome [7]: inactive | outcome [8]: inactive | outcome [9]: inactive | outcome [10]: inactive

CCOC(=O)c1ccccc1N
outcome [1]: inactive | outcome [2]: inactive | outcome [3]: inactive | outcome [4]: inactive | outcome [5]: inactive | outcome [6]: inactive | outcome [7]: inactive | outcome [8]: inactive | outcome [9]: inactive | outcome [10]: inactive

N#C/C=C/c1ccccc1
outcome [1]: inactive | outcome [2]: inactive | outcome [3]: inactive | outcome [4]: inactive | outcome [5]: inactive | outcome [6]: inactive | outcome [7]: inactive | outcome [8]: inactive | outcome [9]: inactive | outcome [10]: inactive

CCOP(=S)(OCC)SCS(=O)(=O)CC
outcome [1]: inactive | outcome [2]: inactive | outcome [3]: inactive | outcome [4]: inactive | outcome [5]: inactive | outcome [6]: inactive | outcome [7]: inactive | outcome [8]: inactive | outcome [9]: inactive | outcome [10]: inactive

O=[N+]([O-])c1cc(Cl)ccc1Cl
outcome [1]: inactive | outcome [2]: inactive | outcome [3]: inactive | outcome [4]: inactive | outcome [5]: inactive | outcome [6]: inactive | outcome [7]: inactive | outcome [8]: inactive | outcome [9]: inactive | outcome [10]: inactive

CC(Cl)CN(C)C (stereo unspecified)
outcome [1]: inactive | outcome [2]: inactive | outcome [3]: inactive | outcome [4]: inactive | outcome [5]: inactive | outcome [6]: inactive | outcome [7]: inactive | outcome [8]: inactive | outcome [9]: inactive | outcome [10]: inactive

COP(N)(=S)OC
outcome [1]: inactive | outcome [2]: inactive | outcome [3]: inactive | outcome [4]: inactive | outcome [5]: inactive | outcome [6]: inactive | outcome [7]: inactive | outcome [8]: inactive | outcome [9]: inactive | outcome [10]: inactive

O=C(O)C1C(C(=O)O)C2(Cl)C(Cl)=C(Cl)C1(Cl)C2(Cl)Cl (stereo unspecified)
outcome [1]: inactive | outcome [2]: inactive | outcome [3]: inactive | outcome [4]: inactive | outcome [5]: inactive | outcome [6]: inactive | outcome [7]: inactive | outcome [8]: inactive | outcome [9]: inactive | outcome [10]: inactive
